# Screening data as filed in PubChem BioAssay.
# RecA splice inh = inhibitors of M. tuberculosis RecA intein splicing; P9WHJ3; cell-free RecA intein splicing, fluorescence; inhibition, % (no concentration beside the values); 0.75% of 290,000 active; AID 2221; in the data active = inhibition above about 30%;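 note: 0% = vehicle wells and 100% = reference inhibitor control wells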
# GDH-TPI counter = counter-screen for M. tuberculosis FBA inhibitors: GDH-TPI coupled enzymes. GDH-TPI coupled enzyme counterscreen, NADH absorbance. 1.2% of 360,000 active. AID 588335. inhibition, % at 4.8 µM;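 note: 0% = DMSO wells and 100% = wells lacking the enzyme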
# Mtb bLac sens = beta-lactam sensitization of Mtb H37Rv | M. tuberculosis H37Rv growth with meropenem, percent inhibition | inhibition, % at 25 µM | 0.27% of 330,000 active | AID 434955; call rule not given here;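 note: growth measured after seven days incubation then overnight dye step; 0% = bacteria only wells and 100% = bacteria with antibiotic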
# Mtb FBA inh = inhibitors of M. tuberculosis fructose-bisphosphate aldolase; AID 588726; inhibition, % at 1 µM; purified M. tuberculosis FBA, fluorescence read-out; P9WQA3; 2.3% of 360,000 active; in the data active = inhibition above about 27%;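 note: 0% = vehicle and 100% = reference inhibitor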
# Target sequence (P9WQA3 whole entry, looked up): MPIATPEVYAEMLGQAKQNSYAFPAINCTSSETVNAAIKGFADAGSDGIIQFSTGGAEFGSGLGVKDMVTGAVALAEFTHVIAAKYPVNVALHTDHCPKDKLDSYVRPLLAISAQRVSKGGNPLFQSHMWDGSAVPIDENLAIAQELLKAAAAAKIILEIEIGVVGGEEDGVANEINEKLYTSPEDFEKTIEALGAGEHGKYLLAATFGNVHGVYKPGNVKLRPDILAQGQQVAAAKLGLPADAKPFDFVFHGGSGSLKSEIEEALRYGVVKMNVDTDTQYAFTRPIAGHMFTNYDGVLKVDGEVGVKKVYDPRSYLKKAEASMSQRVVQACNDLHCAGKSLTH
# CCHFV vOTU inh = CCHFV vOTU protease inhibition; Pep-AMC fluorescence; AID 651958; 0.55% of 370,000 active; inhibition, % at 11.5 µM; note: 0% = vehicle wells with enzyme and 100% = no enzyme wells
# An asterisk follows results filed as active; i = inactive; ? = inconclusive; · = not tested or not shown; + = active, no number. Sampled rows, rich in hits. Any-hit rate of the full collection: about 4.2%. Cut-off read from the data, not from the text of the source, unless noted: active = inhibition above about 30%; inactive = the rest.
SMILES,RecA splice inh,GDH-TPI counter,Mtb bLac sens,Mtb FBA inh,CCHFV vOTU inh
O=C1CSc2ccc(C(=O)N3CCCC(C(=O)N4CCCC4)C3)cc2N1 (configuration not stated),·,·,·,·,-3
C=CCn1c(SCC(=O)c2ccc(NS(=O)(=O)c3ccccc3)cc2)nnc1-c1cccs1,2,35*,-1,3,-3
Cc1cc(C)n(CCC(=O)N/N=C/c2ccc(O)cc2O)n1,-4,31*,37,4,25
CCCC(=O)OC12CCCN(C1)/C(=C/c1ccc(OC)cc1)C2 (configuration not stated),·,·,·,·,2
COc1ccc(N2CCN(C(=O)C3CCN(S(=O)(=O)c4c(C)noc4/C=C/N(C)C)CC3)CC2)cc1,-2,44*,-6,-1,5
Cc1cc(C)c2nc(N3CCOCC3)c(C#N)cc2c1,-30,7,5,16,-4
COCCNC(=O)C1CCN(S(=O)(=O)c2c(C)noc2/C=C/c2cccs2)CC1,-4,39*,-1,0,7
Cc1cc(C(=O)c2ccccc2)c(NC(=O)CN2CCOCC2)s1,0,12,4,5,7
CC1(C)CC(N2CCCC2)=CC(=[N+]2CCCCCC2)C1,1,30,-3,0,2
COc1cccc(-c2cc(-c3cccnc3)c(C#N)c(N)n2)c1,3,32*,0,+,-186
COc1ccc(/C=C(\C#N)C(=O)N=CN(C)C)cc1,2,10,-3,-1,-2
N#Cc1cccc(C(=O)N2CCC(Oc3cccnc3)CC2)c1,·,·,·,·,-7
C[C@H](O)[C@@H]1CN2CCc3c([nH]c4ccccc34)[C@@H]2C[C@@H]1N(C)CC1CCCCC1,·,·,·,·,-9
Cc1ccc(N/C=C2\C(=O)N(c3ccc(F)cc3F)C(c3cccnc3)S2(=O)=O)cc1 (configuration not stated),-1,66*,-6,3,1
Cc1ccc2c(c1)-c1c(ssc1=S)C(C)(C)N2C(=O)CSC1=NCCS1,30*,9,?,-5,-17
Cc1ccccc1N1CCN(C(=O)CCn2nnc3ccccc32)CC1,·,·,·,·,-3
O=[N+]([O-])c1ccc(N/N=C\c2cccnc2)nc1,1,-6,1,-4,2
N#CCn1c(CCl)nc2ccccc2c1=O,38*,-6,94,-5,-3
COc1cc2c(cc1NC(=O)CSc1nnc(-c3ccccn3)n1-c1ccccc1)oc1ccccc12,·,·,·,·,-2
COc1ccc(S[C@]2(C(=O)N3CCN(c4ncccn4)CC3)CC(=O)N(S(=O)(=O)c3ccc(F)cc3)[C@@H]2c2ccc(OC)cc2)cc1,·,·,·,·,-2
Cc1cccc2cc3ccccc3nc12,0,8,-1,14,-38
CN(C)c1ccc(C(=O)N/N=C/C23CC[C@@H](O)CC2(O)CC[C@@H]2[C@@H]3CCC3(C)C(C4=CC(=O)OC4)CCC23O)cc1 (some centres not stated),-8,45*,-6,1,0
CC(C)(C)c1cc(NC(=O)CCl)n(-c2ccccc2)n1,38*,5,97,-6,1
COc1ccccc1-c1cc(C(=O)N/N=C/C=C/c2ccccc2[N+](=O)[O-])c2ccccc2n1,6,31*,87,1,12
COC(=O)Cc1[nH]nc2c1C(C1C=CCCC1)C(C#N)=C(N)O2 (configuration not stated),7,-1,-6,-1,-9
SMILES,RecA splice inh,GDH-TPI counter,Mtb bLac sens,Mtb FBA inh,CCHFV vOTU inh
Cc1noc(/C=C/N(C)C)c1S(=O)(=O)N1CCN(c2ccc(F)cc2)CC1,-5,34*,4,-2,22
COC(=O)[C@]12C[C@H](CC(=O)NCCCCc3ccccc3)C(=O)N(Cc3cccc4ccccc34)C1=C[C@H](C(C)C)O[C@@H]2C1CC1,·,·,·,·,29
COC(=O)c1ccc(/C=C/c2c(-c3ccc(OC)cc3)oc3ccc(N4CCOCC4)cc23)cc1,-5,0,96,13,7
O=C(CN(C(=O)CNC(=O)c1cccs1)c1ccccc1F)NC1CCCC1,3,-13,1,-2,5
Cc1ccc(C)c(-n2c(=O)c(C#N)cc3c(=O)n4ccccc4nc32)c1,-267,4,1,133*,-79
Cn1cnc([N+](=O)[O-])c1Oc1ccc2ccccc2c1,36*,12,94,4,-3
CC(=O)NNC(=O)c1sc(=S)n(C)c1C,0,33*,32,-4,6
C[C@@H]1CCN(C2CC2)S(=O)(=O)c2c(cccc2N2CCC[C@@H]2C)O1,·,·,·,·,-1
N#Cc1nc(Cc2cccc3ccccc23)oc1NCc1ccco1,24,-2,21,0,-14
CCOC(=O)C1(Cc2ccccc2)CCN(Cc2ccccc2OC)CC1,·,·,·,·,-2
CN(C)S(=O)(=O)c1cccc(C(=O)N/N=C\c2ccccc2[N+](=O)[O-])c1,·,·,·,·,1
O=C(CNS(=O)(=O)c1ccc(F)cc1)N1CCN(c2ccccn2)CC1,·,·,·,·,2
CCC1NC(C(=O)O)Cc2c1[nH]c1ccccc21 (configuration not stated),-3,11,-2,47*,-73
CCOC(=O)[C@]12CCCC=C1N(Cc1ccc(OC)cc1)C(=O)[C@@H]2CC(=O)N1CCCCC1,·,·,·,·,7
COc1cc2c(cc1OC)[C@@H](NC(=O)c1ccncc1)[C@H](C)[C@H]2c1ccccc1,·,·,·,·,-4
COC(=O)c1ccc(CN2C(=O)[C@]3(OCCC=C[C@H]3C)c3ccccc32)cc1,·,·,·,·,-4
CCCc1nnc(NC(=O)C(=O)NCCN(C)C)s1,5,31*,·,2,-17
COC(=O)[C@H](C(C)C)N(CCCc1cn(Cc2ccccc2)nn1)S(=O)(=O)c1ccccc1Br,·,·,·,·,9
Cc1csc2ncc(C(=O)N3CCCc4ccccc43)c(=O)n12,8,37*,-1,6,21
N#Cc1nc(-c2ccccc2)oc1N1CCC(C(N)=O)CC1,-2,15,-4,+,-112
Cc1onc(-c2ccccc2Cl)c1C(=O)Nc1cccc(-c2nc3ncccn3c2C)c1,-2,26,4,175*,-301
Cc1cc(C)n2nc(-c3ccc(F)cc3)nc2n1,-2,7,-2,0,21
